Screening data from PubChem.
IL-1B inflam inh: inflammasome signaling inhibition, IL-1 beta readout | 4.7% of 360,000 active | activity change, % at 57.5 µM | THP-1 LPS/ATP IL-1B secretion, AlphaLISA, 16 h; hits give low values | AID 743279; in the data active means activity change below about -50%; inconclusive means mostly about -30% to -49%
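THP-1 cells pretreated 1 hr with compounds (up to 57.5 uM final), then stimulated with LPS (250 ng/mL final) plus ATP (1.25 mM final); secreted IL-1B measured by AlphaLISA after 16 hr, decreased signal indicating inhibition.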
HT1080-NT tox: kills 2HG-producing HT-1080-NT fibrosarcoma cells. 1.6% of 360,000 active. Potency, µM (doses to about 46.1 µM), without a hit: at the highest dose activity, negative = less viability, hits mostly cytotoxic. HT-1080-NT fibrosarcoma viability, CellTiter-Glo ATP luminescence, 48 h;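 further: NT is the 2HG producing partner of a matched IDH1 knockdown line; potency means the concentration at half of the fitted maximal effect; 0% = DMSO-treated cells and -100% = media-only wells without cells; nearly all actives have a fitted effect of over 55% in size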
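HT-1080-NT fibrosarcoma cells (2HG-overproducing), 750 cells/well in RPMI with 5% FBS, dosed after 2 h and incubated 48 h at 37C. CellTiter-Glo luminescence normalized to DMSO and no-cell wells; concentration-response curves fitted and classed.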
HT1080 IDH1KD tx: kills HT-1080 cells with IDH1 knockdown. HT-1080 IDH1 knockdown viability, ATP luminescence, 48 h. Potency, µM (top dose mostly 46.1 µM), inactives show at the highest dose activity, negative = toxicity, hits mostly cytotoxic. 2% of 360,000 active. AID 686971;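 further: potency means the concentration at half of the fitted maximal effect; 0% = DMSO wells and -100% = cell-free medium wells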
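Knockdown cells (IDH1KD HT-1080) received compounds 2 h after plating at 750 cells/well and were kept 48 h at 37 °C in 5% FBS RPMI. A CellTiter-Glo luminescence read gave % activity for curve fitting.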
DT40 TDP1 CPT: DT40-hTDP1 cell growth loss with CPT; chicken DT40 Tdp1-/-;hTDP1 cells + 20 nM CPT, ATP luminescence, 48 h; Potency, µM (titrated, usually from 46.2 µM), for inactives: at the top dose activity change, negative = growth inhibition, usual class: inhibitors; 12% of 420,000 active; further: potency means the concentration at half of the fitted maximal effect; nearly all actives have a fitted effect of over 55% in size
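Cell growth measured by CellTiter-Glo luminescence after a minimum 48 h, 37 C compound exposure with 20 nM CPT in Tdp1-knockout DT40 cells stably expressing hTDP1, seeded 400/well; qHTS titration format.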
TDP1 cell noCPT: qHTS for Inhibitors of human tyrosyl-DNA phosphodiesterase 1 (TDP1): qHTS in cells in absence of CPT. DT40 Tdp1-/- hTDP1 cells, no CPT, ATP luminescence, 48 h. Potency, µM (highest dose often 46.2 µM), for inactives: top-dose activity change, negative = growth inhibition, usual class: inhibitors. 15% of 420,000 active. AID 686978, 2013; further: potency means the concentration at half of the fitted maximal effect; nearly all actives have a fitted effect of over 55% in size
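Camptothecin absent (DMSO only). Human TDP1-complemented DT40 knockout cells, 400 cells/well, 37 °C for minimum 48 hr; ATP measured via CellTiter-Glo, 30 min dark incubation, luminescence.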
* marks the source's active call; other numbers are inactive results; ? = inconclusive; · = not tested or not shown; [ ] = remark or other dose. Only some compounds are listed: those with a hit (about 19% of all), similar ones and a draw of the others. Unless noted, the call rests on the fitted dose curve; in most records, active means well fitted curve in the direction sought with a large enough effect; inconclusive means small, poorly fitted or top-dose-only effect, or another doubt; inactive means no such curve, though single readings can be large; an effect the other way counts as inactive or inconclusive. Unless noted, on the % scale 0 is the no-effect control and ±100 the full control effect.

SMILES	IL-1B inflam inh	HT1080-NT tox	HT1080 IDH1KD tx	DT40 TDP1 CPT	TDP1 cell noCPT
COc1ccc(/C=C/C(=O)C23CC4CC(CC(C4)C2)C3)cc1CN1CCOCC1	-189*	?	?	?	18µM*
CC1CCN(S(=O)(=O)c2ccc(C(=O)NCc3ccco3)cc2)CC1	-12	-1%	0%	-3%	?
COc1ccccc1C(NC(C)=O)c1cc(Cl)c2cccnc2c1O (stereo not given)	112	-8%	-10%	1.6µM*	2.3µM*
CCc1nnc(NC(=O)c2ccc(S(=O)(=O)N(CC)Cc3ccccc3)cc2)o1	21	-22%	?	12µM*	7.3µM*
CC(=O)c1ccc(NC(=O)CSc2nc(=O)n(Cc3ccncc3)c3c2CCC3)cc1	·	·	·	-5%	-3%
COc1cccc(NC(=O)C2CCCC2)c1	-1	5%	11%	-4%	-17%
c1ccc(-c2nc3c(ccc4ccccc43)[nH]2)nc1	-11	-10%	-13%	?	23µM*
COc1ccc(NC(=O)CN(C)C(=O)c2cn(-c3ccccc3)nc2-c2cccs2)cc1	-16	0%	-2%	?	16µM*
CC(C)(CNC(=O)c1ccc(-c2ccccc2Cl)o1)N1CCOCC1	-56*	1%	-10%	-29%	?
Cc1ccc(S(=O)(=O)N2CCOCC2)cc1C(=O)NCCN1C(=O)S/C(=C\c2ccccc2Cl)C1=O	?	2%	3%	?	?
CCOCC(=O)Nc1ccc([N+](=O)[O-])cc1OC	-62*	-7%	-4%	17%	-16%
Cc1ccc(-n2nc(C)c3c(C)c(CCC(=O)Nc4ccc(CN5CCCC5)cc4)c(C)nc32)cc1	-86*	-9%	15µM*	?	12µM*
O=C(/C=C/c1ccc(S(=O)(=O)N2CCOCC2)cc1)NC(CO)C(O)c1ccc([N+](=O)[O-])cc1 (stereo not given)	-1	2%	17%	-2%	-15%
COc1cc(C(O)c2nc(-c3csc4ccccc34)cs2)ccc1F (stereo not given)	-10	?	?	?	18µM*
CCCCN(C(=O)c1cc(S(=O)(=O)N2CCOCC2)ccc1N1CCOCC1)c1ccccc1	-14	-5%	0%	-5%	-22%
COc1ccc(C(NC(=O)c2ccc(-c3ccccc3)cc2)c2ccccc2)cc1 (stereo not given)	5	-2%	-3%	13µM*	13µM*
CCCCCCN1C[C@@H](O)[C@H](n2cc(COC(=O)c3ccccc3)nn2)C[C@@H]1c1ccc(C)cc1	18	3%	2%	21µM*	21µM*
CC(NC(=O)c1cccc(S(=O)(=O)N2CCN(C)CC2)c1)c1ccc(Cl)cc1Cl (stereo not given)	?	7%	-1%	?	?
CCC(=O)Nc1c2c(nn1-c1ccc(OC)cc1)CSC2	24	5%	9%	10%	10%
O=C(/C=C/c1c(Cl)cccc1Cl)NCc1ccco1	-17	?	-30%	?	5.8µM*
O=C(CCCN1C(=O)NC2(CCCC2)C1=O)Nc1cccc(S(=O)(=O)N2CCOCC2)c1	6	1%	-1%	3%	-15%
CCn1cc2nc(SCC(=O)Nc3ccc(OC)cc3OC)n(Cc3ccc(OC)cc3)c(=O)c2n1	6	3.7µM*	5.2µM*	4.1µM*	2.6µM*
CC(C)(C)c1ccc(C(=O)O/N=C(\N)c2ccccn2)cc1	-65*	?	?	23µM*	-22%
CC(=O)c1cccc(NC(=O)c2oc3c(c2C)-c2nn(Cc4ccc(Cl)cc4)cc2CC3)c1	·	·	·	?	26µM*
COc1ccc2nc(C)cc(N/N=C/c3cccc(OC)c3O)c2c1	-99*	?	16µM*	?	?
SMILES	IL-1B inflam inh	HT1080-NT tox	HT1080 IDH1KD tx	DT40 TDP1 CPT	TDP1 cell noCPT
Cc1ccccc1Nc1nnc(SCc2cc(=O)n3ccsc3n2)s1	0	-3%[9.24 µM]	?	?	16µM*
CN(C)CCCN(C(=O)CCS(=O)(=O)c1ccccc1)c1nc2cc3c(cc2s1)OCO3	-107*	-11%	6%	1.3µM*	1.5µM*
O=S(=O)(NCCS(=O)(=O)N1CCN(c2ccc(F)cc2)CC1)c1ccc(F)cc1	31	-6%	0%	-17%	-25%
Cc1cc2ccccc2n1CCNC(=O)C1CCCC1	-12	16%	14%	-3%	?
CCc1nc(C)cn1S(=O)(=O)c1cc(C)c(OC)cc1C	9	6%	-13%	-28%	?
CCN(CC(=O)Nc1ccccc1OC)C(=O)c1cc(S(=O)(=O)N2CCCCCC2)ccc1OC	-25	14%	9%	16µM*	12µM*
COc1cccc(/C=N/NC(=O)c2ccc(OCc3cccc(Br)c3)cc2)c1	-3	-17%	?	?	?
Cc1ncc(CO)c(/C=N/NC(=O)c2cc3c(s2)CCCC3)c1O	90	?	2.6µM*	5.8µM*	7.3µM*
O=c1c(Cc2ccccc2)c(O)ccn1CCc1cnc[nH]1	-6	8%	-1%	-1%	-15%
CC(C)CNc1ncnc2c1ncn2[C@H]1CN(Cc2ccco2)C[C@@H](CO)O1	19	9%	7%	-29%	-25%
Cc1c(O)ccc2c(CN3CCN(Cc4ccccc4)CC3)cc(=O)oc12	17	-7%	4%	-29%	-20%
Cc1ccc(C(=O)CCc2ccc(N)cc2)cc1	?	2%	-7%	-6%	-7%
COc1ccc(CNC(=O)C/C(C)=N/NC(=O)c2ccc(OC)cc2OC)cc1	-55*	-5%	3%	3%	-4%
Cc1ccc(S(=O)(=O)/N=C(\CN2CCOCC2)N2CCCC2)cc1	-25	3%	6%	1%	-4%
O=C(COC(=O)CNS(=O)(=O)/C=C/c1ccccc1)Nc1cccc2ccccc12	16	-5%	-12%	2%	7%
